Reference: PMC7862700, “An all-to-all approach to the identification of sequence-specific readers for epigenetic DNA modifications on cytosine”

Columns and labels:
Experiment in all cases: DAPPL (digital affinity profiling via proximity ligation, sequencing); 10 mM Tris-HCl pH 7.5, 50 mM NaCl, 1 mM DTT, 4% glycerol, room temperature, 30 min; GST-TFs on glutathione beads, 16-mer random dsDNA library, 0.1% formaldehyde crosslink after washing; high values mean tight binding
Settings in all cases: protein: recombinant; tags: N-terminal GST; dsDNA, one strand shown
FLI1 = target: T1, FLI1 (Homo sapiens, UniProt Q01543 1-452)
T1 sequence: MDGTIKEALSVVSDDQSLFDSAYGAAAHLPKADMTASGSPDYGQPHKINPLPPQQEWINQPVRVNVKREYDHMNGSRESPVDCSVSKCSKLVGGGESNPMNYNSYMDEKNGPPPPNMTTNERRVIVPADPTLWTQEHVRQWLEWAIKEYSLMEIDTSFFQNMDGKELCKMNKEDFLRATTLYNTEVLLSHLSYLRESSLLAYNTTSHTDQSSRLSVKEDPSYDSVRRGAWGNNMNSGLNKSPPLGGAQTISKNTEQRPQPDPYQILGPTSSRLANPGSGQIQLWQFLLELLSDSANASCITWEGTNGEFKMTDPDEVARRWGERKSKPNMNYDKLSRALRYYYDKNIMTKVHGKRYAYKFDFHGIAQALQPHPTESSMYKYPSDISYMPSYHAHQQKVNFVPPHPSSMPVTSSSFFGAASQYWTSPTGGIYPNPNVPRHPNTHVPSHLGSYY
Method in brief: (§1)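 Human transcription factors were made in yeast as GST fusions, captured on glutathione beads and barcoded with DNA. With a tag-only sample included, the pool was incubated with 200 nmole of a random double-stranded 16-mer DNA library in Tris/NaCl/DTT/glycerol buffer at room temperature for 30 min, then crosslinked with 0.1% formaldehyde after washing, ligated by proximity, amplified and sequenced. For binding signal, each hexamer's read frequency for a factor is divided by its frequency for the tag-only sample.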

ELK1 = target: T2, ELK1 (Homo sapiens, UniProt P19419 1-428)
T2 sequence: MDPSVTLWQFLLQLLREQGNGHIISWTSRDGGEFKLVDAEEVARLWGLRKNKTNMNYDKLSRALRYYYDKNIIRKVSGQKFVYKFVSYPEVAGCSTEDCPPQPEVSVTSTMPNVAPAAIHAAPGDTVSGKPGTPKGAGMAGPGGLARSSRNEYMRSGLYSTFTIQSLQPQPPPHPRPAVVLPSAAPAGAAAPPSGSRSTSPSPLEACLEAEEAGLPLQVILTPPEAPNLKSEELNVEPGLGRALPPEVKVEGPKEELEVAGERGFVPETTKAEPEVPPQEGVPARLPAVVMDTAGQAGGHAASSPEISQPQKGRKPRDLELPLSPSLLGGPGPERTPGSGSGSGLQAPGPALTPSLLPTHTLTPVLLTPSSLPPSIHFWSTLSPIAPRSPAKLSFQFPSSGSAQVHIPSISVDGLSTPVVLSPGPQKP
Method in brief: as §1

GABPA = target: T3, GABPA (Homo sapiens, UniProt Q06546 1-454)
T3 sequence: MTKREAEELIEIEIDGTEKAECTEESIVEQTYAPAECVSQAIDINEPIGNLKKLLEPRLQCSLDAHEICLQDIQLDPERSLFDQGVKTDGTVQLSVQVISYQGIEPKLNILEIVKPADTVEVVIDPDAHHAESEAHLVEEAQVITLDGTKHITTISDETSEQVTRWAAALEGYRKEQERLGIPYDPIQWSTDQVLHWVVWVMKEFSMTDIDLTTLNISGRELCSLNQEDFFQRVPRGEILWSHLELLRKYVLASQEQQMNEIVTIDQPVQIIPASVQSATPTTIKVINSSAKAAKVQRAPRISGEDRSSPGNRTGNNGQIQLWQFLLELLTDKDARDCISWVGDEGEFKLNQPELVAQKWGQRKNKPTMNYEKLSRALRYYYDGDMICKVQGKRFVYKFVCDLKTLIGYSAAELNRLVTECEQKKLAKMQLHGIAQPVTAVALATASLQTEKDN
Method in brief: as §1

ERG = target: T4, ERG (Homo sapiens, UniProt P11308 1-479)
T4 sequence: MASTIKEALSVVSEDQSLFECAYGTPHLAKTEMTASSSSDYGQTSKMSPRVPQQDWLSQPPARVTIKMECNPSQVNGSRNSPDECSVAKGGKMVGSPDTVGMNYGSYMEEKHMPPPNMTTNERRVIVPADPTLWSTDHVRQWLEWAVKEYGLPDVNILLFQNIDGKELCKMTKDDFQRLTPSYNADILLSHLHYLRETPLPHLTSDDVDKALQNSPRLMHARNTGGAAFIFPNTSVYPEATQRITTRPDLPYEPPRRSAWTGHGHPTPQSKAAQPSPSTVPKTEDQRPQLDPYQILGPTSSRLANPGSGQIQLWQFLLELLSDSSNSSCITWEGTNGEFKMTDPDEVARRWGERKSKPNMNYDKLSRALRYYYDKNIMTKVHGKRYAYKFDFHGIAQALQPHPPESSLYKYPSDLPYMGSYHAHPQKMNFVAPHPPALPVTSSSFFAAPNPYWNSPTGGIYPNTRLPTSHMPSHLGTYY
Method in brief: as §1

ELF1 = ELF1 (Homo sapiens, UniProt P32519 1-619)
Method in brief: as §1

EHF = target: T5, EHF (Homo sapiens, UniProt Q9NZC4 1-300)
T5 sequence: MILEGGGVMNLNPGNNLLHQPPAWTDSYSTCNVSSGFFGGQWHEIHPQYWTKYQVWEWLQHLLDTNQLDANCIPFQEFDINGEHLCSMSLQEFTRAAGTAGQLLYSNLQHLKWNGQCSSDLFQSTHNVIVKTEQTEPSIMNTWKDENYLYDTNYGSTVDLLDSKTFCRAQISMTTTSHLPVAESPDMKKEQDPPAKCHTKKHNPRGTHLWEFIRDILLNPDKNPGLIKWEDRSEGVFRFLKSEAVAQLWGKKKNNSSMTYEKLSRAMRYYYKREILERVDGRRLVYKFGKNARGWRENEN
Method in brief: as §1

SPI1 = SPI1 (Homo sapiens, UniProt P17947 1-270)
Method in brief: as §1

SPIB = SPIB (Homo sapiens, UniProt Q01892 1-262)
Method in brief: as §1

ELK3 = target: T6, ELK3 (Homo sapiens, UniProt P41970 1-407)
T6 sequence: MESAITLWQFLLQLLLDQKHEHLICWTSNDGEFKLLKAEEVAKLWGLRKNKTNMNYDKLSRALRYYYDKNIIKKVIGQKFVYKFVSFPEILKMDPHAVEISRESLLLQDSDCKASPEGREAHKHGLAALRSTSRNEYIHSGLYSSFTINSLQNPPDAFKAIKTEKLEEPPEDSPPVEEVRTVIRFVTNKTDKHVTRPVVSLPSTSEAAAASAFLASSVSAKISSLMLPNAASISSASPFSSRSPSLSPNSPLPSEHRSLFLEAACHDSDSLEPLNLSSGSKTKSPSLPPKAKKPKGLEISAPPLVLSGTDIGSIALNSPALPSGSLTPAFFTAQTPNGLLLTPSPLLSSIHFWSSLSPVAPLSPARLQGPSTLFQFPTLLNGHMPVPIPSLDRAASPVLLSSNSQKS
Method in brief: as §1

Chain of ELF1 (P32519 whole entry): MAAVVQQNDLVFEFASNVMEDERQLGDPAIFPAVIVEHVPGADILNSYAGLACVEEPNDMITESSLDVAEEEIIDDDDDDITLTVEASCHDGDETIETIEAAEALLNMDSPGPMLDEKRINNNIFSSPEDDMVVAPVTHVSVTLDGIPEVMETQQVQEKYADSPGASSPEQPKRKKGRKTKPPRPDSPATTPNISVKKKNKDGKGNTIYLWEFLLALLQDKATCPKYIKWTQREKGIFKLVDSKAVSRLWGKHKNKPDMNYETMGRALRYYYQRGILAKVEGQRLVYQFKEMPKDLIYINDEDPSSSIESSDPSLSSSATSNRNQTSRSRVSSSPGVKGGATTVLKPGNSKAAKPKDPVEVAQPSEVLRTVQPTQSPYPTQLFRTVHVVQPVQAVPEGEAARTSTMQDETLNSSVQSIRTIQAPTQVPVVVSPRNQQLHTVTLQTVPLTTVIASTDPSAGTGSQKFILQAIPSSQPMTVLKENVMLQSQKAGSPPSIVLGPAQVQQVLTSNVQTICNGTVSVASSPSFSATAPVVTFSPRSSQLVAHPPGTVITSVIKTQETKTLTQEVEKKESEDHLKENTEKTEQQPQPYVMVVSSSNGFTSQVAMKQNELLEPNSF
Chain of SPIB (Q01892 whole entry): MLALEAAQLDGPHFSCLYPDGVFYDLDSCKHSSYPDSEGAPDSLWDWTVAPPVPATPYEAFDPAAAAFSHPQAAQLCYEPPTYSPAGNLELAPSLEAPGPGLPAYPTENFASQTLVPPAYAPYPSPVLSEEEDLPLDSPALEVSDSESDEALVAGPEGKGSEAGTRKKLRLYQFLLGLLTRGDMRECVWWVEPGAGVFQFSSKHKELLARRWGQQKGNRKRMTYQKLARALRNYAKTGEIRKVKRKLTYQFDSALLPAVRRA

Question: Which binding signal (FLI1) does the source give for AACTCA here?
Answer: 1.35 fold enrichment (6-mer frequency, TF over GST control)

Question: What about the binding signal (ELK1) of the same sequence?
Answer: 1.27 fold enrichment (6-mer frequency, TF over GST control)

Question: And the binding signal (GABPA)?
Answer: 1.25 fold enrichment (6-mer frequency, TF over GST control)

Question: And the binding signal (ERG)?
Answer: 1.12 fold enrichment (6-mer frequency, TF over GST control)

Question: And the binding signal (ELF1)?
Answer: 1.23 fold enrichment (6-mer frequency, TF over GST control)

Question: And the binding signal (EHF)?
Answer: 1.18 fold enrichment (6-mer frequency, TF over GST control)

Question: What about the binding signal (SPI1) of the same sequence?
Answer: 1.25 fold enrichment (6-mer frequency, TF over GST control)

Question: What about the binding signal (SPIB) of the same sequence?
Answer: 1.23 fold enrichment (6-mer frequency, TF over GST control)

Question: And the binding signal (ELK3)?
Answer: 1.36 fold enrichment (6-mer frequency, TF over GST control)

Question: What does the source list for CTGTTT?
Answer: binding signal (FLI1): 1.48 fold enrichment (6-mer frequency, TF over GST control); binding signal (ELK1): 1.36 fold enrichment (6-mer frequency, TF over GST control); binding signal (GABPA): 1.41 fold enrichment (6-mer frequency, TF over GST control); binding signal (ERG): 1.4 fold enrichment (6-mer frequency, TF over GST control); binding signal (ELF1): 1.4 fold enrichment (6-mer frequency, TF over GST control); binding signal (EHF): 1.34 fold enrichment (6-mer frequency, TF over GST control); binding signal (SPI1): 1.6 fold enrichment (6-mer frequency, TF over GST control); binding signal (SPIB): 1.43 fold enrichment (6-mer frequency, TF over GST control); binding signal (ELK3): 1.34 fold enrichment (6-mer frequency, TF over GST control)

Question: Which results are given for TTGTCT?
Answer: binding signal (FLI1): 1.29 fold enrichment (6-mer frequency, TF over GST control); binding signal (ELK1): 1.23 fold enrichment (6-mer frequency, TF over GST control); binding signal (GABPA): 1.33 fold enrichment (6-mer frequency, TF over GST control); binding signal (ERG): 1.15 fold enrichment (6-mer frequency, TF over GST control); binding signal (ELF1): 1.27 fold enrichment (6-mer frequency, TF over GST control); binding signal (EHF): 1.18 fold enrichment (6-mer frequency, TF over GST control); binding signal (SPI1): 1.19 fold enrichment (6-mer frequency, TF over GST control); binding signal (SPIB): 1.15 fold enrichment (6-mer frequency, TF over GST control); binding signal (ELK3): 1.31 fold enrichment (6-mer frequency, TF over GST control)

Question: How did the binding signal (FLI1) turn out when ACGCCT was run?
Answer: 1.16 fold enrichment (6-mer frequency, TF over GST control)

Question: And the binding signal (ELK1)?
Answer: 1.24 fold enrichment (6-mer frequency, TF over GST control)

Question: And the binding signal (GABPA)?
Answer: 1.21 fold enrichment (6-mer frequency, TF over GST control)

Question: What about the binding signal (ERG) of the same sequence?
Answer: 1.2 fold enrichment (6-mer frequency, TF over GST control)

Question: What about the binding signal (ELF1) of the same sequence?
Answer: 1.29 fold enrichment (6-mer frequency, TF over GST control)

Question: What about the binding signal (EHF) of the same sequence?
Answer: 1.12 fold enrichment (6-mer frequency, TF over GST control)

Question: What about the binding signal (SPI1) of the same sequence?
Answer: 1.14 fold enrichment (6-mer frequency, TF over GST control)

Question: And the binding signal (SPIB)?
Answer: 1.2 fold enrichment (6-mer frequency, TF over GST control)

Question: What about the binding signal (ELK3) of the same sequence?
Answer: 1.21 fold enrichment (6-mer frequency, TF over GST control)

Question: Which results are given for CTTGCT?
Answer: binding signal (FLI1): 1.51 fold enrichment (6-mer frequency, TF over GST control); binding signal (ELK1): 1.35 fold enrichment (6-mer frequency, TF over GST control); binding signal (GABPA): 1.38 fold enrichment (6-mer frequency, TF over GST control); binding signal (ERG): 1.21 fold enrichment (6-mer frequency, TF over GST control); binding signal (ELF1): 1.33 fold enrichment (6-mer frequency, TF over GST control); binding signal (EHF): 1.25 fold enrichment (6-mer frequency, TF over GST control); binding signal (SPI1): 1.44 fold enrichment (6-mer frequency, TF over GST control); binding signal (SPIB): 1.34 fold enrichment (6-mer frequency, TF over GST control); binding signal (ELK3): 1.25 fold enrichment (6-mer frequency, TF over GST control)

Question: For TTTCGA, which binding signal (FLI1) is on record?
Answer: 1.36 fold enrichment (6-mer frequency, TF over GST control)

Question: And the binding signal (ELK1)?
Answer: 1.45 fold enrichment (6-mer frequency, TF over GST control)

Question: What about the binding signal (GABPA) of the same sequence?
Answer: 1.51 fold enrichment (6-mer frequency, TF over GST control)

Question: And the binding signal (ERG)?
Answer: 1.37 fold enrichment (6-mer frequency, TF over GST control)

Question: And the binding signal (ELF1)?
Answer: 1.56 fold enrichment (6-mer frequency, TF over GST control)

Question: What about the binding signal (EHF) of the same sequence?
Answer: 1.49 fold enrichment (6-mer frequency, TF over GST control)

Question: And the binding signal (SPI1)?
Answer: 1.35 fold enrichment (6-mer frequency, TF over GST control)

Question: What about the binding signal (SPIB) of the same sequence?
Answer: 1.48 fold enrichment (6-mer frequency, TF over GST control)

Question: What about the binding signal (ELK3) of the same sequence?
Answer: 1.52 fold enrichment (6-mer frequency, TF over GST control)

Question: TGTAAT was tested. Which binding signal (FLI1) did it give?
Answer: 1.27 fold enrichment (6-mer frequency, TF over GST control)

Question: And the binding signal (ELK1)?
Answer: 1.2 fold enrichment (6-mer frequency, TF over GST control)

Question: And the binding signal (GABPA)?
Answer: 1.2 fold enrichment (6-mer frequency, TF over GST control)

Question: What about the binding signal (ERG) of the same sequence?
Answer: 1.2 fold enrichment (6-mer frequency, TF over GST control)

Question: And the binding signal (ELF1)?
Answer: 1.18 fold enrichment (6-mer frequency, TF over GST control)

Question: And the binding signal (EHF)?
Answer: 1.15 fold enrichment (6-mer frequency, TF over GST control)

Question: And the binding signal (SPI1)?
Answer: 1.15 fold enrichment (6-mer frequency, TF over GST control)

Question: What about the binding signal (SPIB) of the same sequence?
Answer: 1.25 fold enrichment (6-mer frequency, TF over GST control)

Question: What about the binding signal (ELK3) of the same sequence?
Answer: 1.26 fold enrichment (6-mer frequency, TF over GST control)
